These results are taken from PubChem BioAssay.

The test can be described thus: JC-1 mitochondrial potential readout, lung cancer cells – cell-based, A549, JC-1 fluorescence, basal, 24 h, 100 nL, profiling panel (AID 1138).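 Note: A549 lung adenocarcinoma cells under basal conditions with no added stimulus; test concentration not given here.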 As to conditions: higher = more signal.
The compound `CO[C@@H]1COC(=O)[C@@H]2CCCN2C(=O)[C@@H](C)COC(=O)[C@H](COCc2ccccc2)NC(=O)CC=C[C@H]1C` had a z-score of -0.714. Under `C#CCCCON=C1C[C@@H](O)[C@@H](O)[C@@H]2[C@@H]3C(=O)N([C@@H](C)c4ccccc4)C(=O)[C@@H]3CC[C@H]12` stands -0.887. `COCCCNC(=O)[C@@]1(C)c2ccccc2C(=O)N(Cc2ccc(OC(F)(F)F)cc2)[C@H]1c1ccc(CO)cc1` gave a z-score of 0.332. To `C=COC[C@H]1CN2[C@@H](CC[C@@H](C)[C@@H]2c2ccc(Br)cc2)C(=O)O1` belongs 0.587. Compound `CC(CCN1CCCCc2nc(C)c(C)cc21)=NOC(C)CN1CCCc2nc(C)c(C)cc21` (stereo unspecified) had a z-score of -0.12. To `CC(C)=NOCc1ccc(-c2cc(-c3ccccc3)no2)cc1` belongs -0.405. To `CCc1cc2c(nc1CC)CCN(CCC(C)=NOC[C@@H](O)[C@H]1O[C@@H]3OC(C)(C)O[C@@H]3[C@H]1O)C2` belongs 0.489. Under `COc1cccc([C@H]2Oc3ccc(OC)cc3C(=NO[C@H](C)c3cn([C@@H]4COC[C@H]4O)nn3)[C@@H]2O)c1` stands -1.16; under `O=C(NN=C1C[C@@H](O)[C@@H](O)[C@@H]2[C@@H]3C(=O)N(c4ccc(F)cc4F)C(=O)[C@@H]3CC[C@@H]12)OCc1ccccc1`, -0.281; under `CCOC(=O)[C@H](Cc1ccccc1)NC(=O)CCC1CC(OC(=O)NCc2ccc3c(c2)OCO3)CC2(CCCC(COC(=O)NCc3cccc(C(F)(F)F)c3)O2)O1` (stereo partly specified), -0.659.

In turn, `C[C@@H](c1ccccc1)N1C(=O)[C@H]2[C@H]3[C@H](O)C=CC(=O)[C@@H]3CC[C@H]2C1=O` gave a z-score of 0.107.
